# SARS PLP yeast – inhibitors of SARS-CoV papain-like protease in yeast; Potency, µM (highest dose often 32.9 µM), for inactives: at the highest dose activity, positive = growth rescue, usual class: activators; AID 485353; S. cerevisiae expressing SARS-CoV PLpro, growth rescue; actives 0.19% (n = 330,000); calls by dose curve; note: potency is the fitted concentration of half-maximal effect; 0% is about no effect; nearly all actives have a fitted effect of over 55% in size
# AmpC detergent – inhibitors of E. coli AmpC beta-lactamase with detergent. P00811. Potency, µM (top dose mostly 114 µM), without a hit: at the highest dose activity change, negative = inhibition, hits mostly inhibitors. AmpC hydrolysis of nitrocefin, absorbance 480 nm, 0.01% Triton. actives 0.041% (n = 370,000). AID 485294;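 note: potency is the fitted concentration of half-maximal effect; 0% = no-compound wells and -100% = no-enzyme wells; nearly all actives have a fitted effect of over 25% in size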
# Target sequence (P00811 whole entry, looked up): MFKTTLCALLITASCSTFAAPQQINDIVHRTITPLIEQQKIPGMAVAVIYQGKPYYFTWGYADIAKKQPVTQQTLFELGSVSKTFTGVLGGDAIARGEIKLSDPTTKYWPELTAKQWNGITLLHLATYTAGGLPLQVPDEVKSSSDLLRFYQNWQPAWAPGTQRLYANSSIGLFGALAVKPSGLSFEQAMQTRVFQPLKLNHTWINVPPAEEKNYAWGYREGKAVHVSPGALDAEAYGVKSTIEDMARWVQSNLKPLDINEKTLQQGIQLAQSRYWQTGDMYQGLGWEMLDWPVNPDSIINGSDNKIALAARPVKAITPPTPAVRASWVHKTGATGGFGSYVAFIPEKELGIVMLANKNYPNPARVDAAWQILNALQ
#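 AmpC (5.3 nM in the dispensed reagent) in 20 mM phosphate pH 7.0 with 0.01% (detergent screen) or 0.0001% Triton X-100 was preincubated with compounds for 15 min at room temperature. Nitrocefin was then added from an 800 uM solution, and hydrolysis was followed at 480 nm.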
# AmpC inh no detg – inhibitors of E. coli AmpC beta-lactamase without detergent. actives 0.52% (n = 330,000). AmpC nitrocefin hydrolysis, absorbance 480 nm, 0.0001% Triton. P00811. Potency, µM (titrated, usually from 57.1 µM), without a hit: top-dose activity change, negative = inhibition, actives largely listed as inhibitors;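 note: potency is the fitted concentration of half-maximal effect; plate controls were no compound for no effect and no enzyme for full effect; nearly all actives have a fitted effect of over 20% in size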
#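 AmpC (5.3 nM in the dispensed reagent) in 20 mM phosphate pH 7.0 with 0.01% (detergent screen) or 0.0001% Triton X-100 was preincubated with compounds for 15 min at room temperature. Nitrocefin was then added from an 800 uM solution, and hydrolysis was followed at 480 nm.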
# AMA1-RON2 inh – inhibitors of Plasmodium falciparum AMA1-RON2 interaction | AlphaScreen AMA1-biotinylated RON2 peptide binding | Potency, µM (doses to about 58.2 µM), without a hit: at the highest dose activity change, negative = inhibition, most hits filed as inhibitors | AID 720542 | actives 0.2% (n = 360,000);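 note: potency is the fitted concentration of half-maximal effect; 0% = vehicle wells and -100% = peptide control; nearly all actives have a fitted effect of over 45% in size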
#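 AMA1 (3D7) with his tag at 25 nM final met compounds first, then biotinylated RON2 peptide at 25 nM; detection used donor plus acceptor beads, 10 µg/mL apiece, read by AlphaScreen after 30 min at room temperature.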
# Cycloheximide cs – counter-screen for Shiga toxin inhibitors: cycloheximide protein synthesis inhibition | actives 12% (n = 300,000) | cell reporter, cycloheximide protein synthesis inhibition counterscreen | max response, %; in the data active = max response mostly above about 13%, no sharp cut-off; inactive = mostly below about 14%; note: read at 38.3 µM for the half of the compounds with a filed dose; 0% is about no effect
# Shiga toxin inh – Shiga toxin inhibition; actives 9.2% (n = 290,000); inhibition, % at 38.7 µM; Vero cells, Shiga toxin protein synthesis inhibition reporter; in the data active = inhibition mostly above about 28%, no sharp cut-off; inactive = mostly below about 43%; note: 0% is about no effect
# Numbers without * were called inactive; ? = inconclusive; · = no result given; + = active, no number; [ ] = remark or other dose. The entries come from a sample that favours hits as a whole. Unless noted, calls come from the whole dose curve; as a rule, active = well fitted curve in the direction sought with a large enough effect; inconclusive = small, poorly fitted or top-dose-only effect, or another doubt; inactive = no such curve, though single readings can be large; an effect the other way counts as inactive or inconclusive.
SMILES,SARS PLP yeast,AmpC detergent,AmpC inh no detg,AMA1-RON2 inh,Cycloheximide cs,Shiga toxin inh
CC(=O)Nc1ccccc1OCC(=O)c1cc(C)n(Cc2cccs2)c1C,-12%,0%,50%,-2%,66*,127*
COc1cc(/C=N/Nc2cccc(C)c2)ccc1OC(=O)c1cccs1,-17%,-16%,-48%,-9%,18*,33
O=C(Nc1scc(-c2ccc(F)cc2)c1C(=O)O)c1ccco1,-9%,3%,-21%,11%,56*,92*
CCC(C)(NC(=O)c1ccc(=O)[nH]c1)C(=O)NC1CCCC1 (centres undefined),-13%,?,2.8µM*,3%,0,9
COc1cccc(/C=N/Nc2ccc(S(=O)(=O)O)cc2)c1O,0%,-3%,-6%,53%,1,7
COc1cc(C(=O)N/N=C(\C)Cn2nc([N+](=O)[O-])cc2C)ccc1O,10%,-10%,-2%,13%,-3,-2
N#Cc1ccccc1N/C=C/C(=O)c1ccc(Cl)cc1,·,·,·,2%,·,·
COCCNC(=O)c1ccc(-c2ccc(OC)cc2C)c2ccoc12,·,·,·,0%,·,·
COCc1cc(=O)[nH]c(/N=C(\N)Nc2ccc(Cl)c(Cl)c2)n1,0%,-1%,-14%,26%,1,-9
CCCn1c(N2CCN(C(=O)Nc3ccc(Cl)cc3)CC2)nc2ccccc21,-1%,8%,-19%,-2%,-2,12
COc1cc(OC)cc(C(=O)Nc2cc(C)on2)c1,-14%,-15%,-6%,-2%,-3,15
CN(C)c1ccc(NC(=O)c2sc(SCC(=O)Nc3ccc(Br)cc3)nc2N)cc1,0%,-11%,-13%,-15%,-3,24
C/C(Cn1cnc([N+](=O)[O-])n1)=N\NC(=O)c1cccnc1,4%,-1%,-12%,51%,14*,25
CCOC(=O)c1cccc(Nc2nc(C)cc(C)n2)c1,-3%,-13%,-6%,9%,14*,13
CC(C)c1onc(C(=O)Nc2cccc(O)c2)c1[N+](=O)[O-],1%,-5%,-16%,22%,31*,145*
COCCNC(=O)/C(C#N)=C/C=C/c1ccccc1[N+](=O)[O-],1%,-8%,-8%,1%,17*,21
Cn1cccc1C(=O)OCC(=O)Nc1sccc1C#N,-3%,·,-37%,-15%,·,·
CC(=O)c1c(C)[nH]c(C(=O)Nc2nc(-c3ccccc3)c(C)s2)c1C,0%,-11%,-11%,-5%[11.6 µM],23*,15
O=C(N/N=C/C(Br)=C/c1ccccc1)c1ccccc1[N+](=O)[O-],-7%,2%,-33%,-7%,8.7*,22
COc1ccc(OCCNC(=O)c2ccccc2OCC(=O)Nc2ccc(NC(C)=O)cc2)cc1,-12%,-13%,-2%,-13%,24*,18
CNC(=O)Nc1cccc(C(F)(F)F)c1,-82%,-14%,-6%,-12%,12,10
Cc1nc2ccc(NC(=O)C3=NN(C)C(=O)CC3)cc2s1,0%,·,-10%,-9%,·,·
Cc1ccc(/C(N)=N/OC(=O)c2cccs2)cc1,-84%,-1%,-13%,29%,39*,37*
COc1cc(C(=O)NCCc2ccc3c(c2)OCO3)cc(OC)c1OC,·,·,·,-5%,·,·
Nc1c(C(=O)c2ccc(F)cc2)oc2ccccc12,-1%,3%,-32%,19%,38*,44*
Cc1nc(CS(=O)(=O)c2ccc(Cl)cc2)cc(Sc2ccccc2Cl)n1,-11%,5%,3.5µM*,3%,-3,19
Cc1ccccc1N(CC(=O)Nc1ccc(F)cc1)S(C)(=O)=O,3%,-12%,-32%,12%,-1,-5
